# Results: PubChem BioAssay (EPA / NIEHS)
# Records with an inconclusive call do not appear. Activity calls are given as the source filed them. The calls were made as follows, unless noted: active = hit-call score of the fitted dose curve at least 0.9, where 1 is the maximum; inactive = score below 0.9.
# Tests used:
# [1] = CCTE_Shafer_MEA_acute_spike_number: CCTE's Neural Acute Assay for Total Number of Spikes, Shafer Lab (AID 2284008);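 as to AC50: curve fitted for decrease in spike count so AC50 reflects inhibitors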
# Procedure, shortened: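 Rat cortical cultures, DIV 13/15, 37 C. 40 min baseline rec, cpd 0.03-40 uM, 40 min post-dose rec. Band-pass 300-5000 Hz, spike threshold 8x rms; % change in spike count per well, DMSO neg ctrl, loss-of-signal fit.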
# [2] = CCTE_Shafer_MEA_acute_firing_rate_mean: CCTE's Neural Acute Assay for Mean Firing Rate, Shafer Lab (AID 2284009);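 also: analyzed for loss of signal so actives lower firing rate relative to DMSO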
# Procedure, shortened: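 Rat primary cortical neurons on 48-well MEA plates, dosed at 0.03-40 uM on DIV 13 or 15; 40 min spontaneous activity recorded at 37 C before and after compound. Spike rate per electrode averaged per well, expressed as percent change from baseline.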
# [3] = CCTE_Shafer_MEA_acute_burst_duration_mean: CCTE's Neural Acute Assay for Mean Burst Duration, Shafer Lab (AID 2284014);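 also: hits are decreases in mean burst duration relative to DMSO controls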
# Procedure, shortened: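 Rat primary cortical neurons on 48-well MEA, treated at DIV 13 or 15 with 0.03-40 uM in at least 3 wells. Value is percent change in mean burst duration, comparing 40 min recordings at 37 C before and during exposure.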
# [4] = CCTE_Shafer_MEA_acute_per_burst_spike_number_mean: CCTE's Neural Acute Assay for Average Number of Spikes Per Burst, Shafer Lab (AID 2284015);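 also: hits are decreases in mean spikes per burst versus baseline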
# Procedure, shortened: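 Percent change in mean spikes per single-electrode burst is compared between a 40 min baseline and a 40 min recording with compound (0.03-40 uM). Cultures were rat cortical neurons on MEA plates at DIV 13 or 15, recorded at 37 C, with DMSO as the negative control.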
# [5] = CCTE_Shafer_MEA_acute_interburst_interval_mean: CCTE's Neural Acute Assay for Mean Interburst Interval, Shafer Lab (AID 2284016);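 also: percent change of mean interburst interval versus each well's own pre-dose baseline; curves fitted for decrease in interburst interval relative to DMSO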
# Procedure, shortened: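 Percent change in mean single-electrode interburst interval was calculated per well from 40 min recordings before and after compound (0.03-40 uM). Recordings were made at 37 C on rat cortical cultures at DIV 13 or 15, with spikes detected at 8x rms threshold.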
# [6] = CCTE_Shafer_MEA_acute_burst_percentage_mean: CCTE's Neural Acute Assay for Percentage of Spikes in a Burst, Shafer Lab (AID 2284017);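 as to AC50: curve fitted for loss of signal so potency reflects decreased burst percentage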
# Procedure, shortened: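 Well-level mean burst percentage from a 40-min recording after compound (0.03-40 uM) expressed as percent change from a 40-min baseline at 37C. Cultures: primary rat cortical neurons on MEA, dosed on DIV 13 or 15; fitted downward relative to DMSO.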
# [7] = CCTE_Shafer_MEA_acute_burst_percentage_std: CCTE's Neural Acute Assay for Standard Deviation of Burst Percentage, Shafer Lab (AID 2284018);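 also: fitted in the negative direction so actives lower burst percentage SD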
# Procedure, shortened: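 Rat primary cortical neurons on 48-well MEAs, DIV 13 or 15, 37 C. 40-min baseline then 40-min recording with compound (0.03-40 uM); well-level SD of per-electrode burst spike percentage, expressed as percent change from baseline.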
# [8] = CCTE_Shafer_MEA_acute_per_network_burst_spike_number_mean: CCTE's Neural Acute Assay for Average Number of Spikes in a Network Burst, Shafer Lab (AID 2284019);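 as to AC50: curve fitted for loss of signal so actives reduce spikes per network burst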
# Procedure, shortened: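 Rat primary cortical neurons on 48-well MEA at DIV 13 or 15, 37 C; compounds 0.03-40 uM, at least three wells each. 40-min baseline then 40-min exposure recording; percent change in mean spikes per network burst.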
# [9] = CCTE_Shafer_MEA_acute_per_network_burst_spike_number_std: CCTE's Neural Acute Assay for Standard Deviation of Number of Spikes in a Network Burst, Shafer Lab (AID 2284020);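 also: fitted for decrease in spike-number SD versus DMSO so actives lower it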
# Procedure, shortened: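 Rat primary cortical neurons on 48-well MEA (16 electrodes/well), treated DIV 13 or 15 at 0.03-40 uM, ≥3 wells per compound. 40 min recordings at 37 C before and after dosing; value is percent change in network-burst spike-number SD, negative direction vs DMSO.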
# [10] = CCTE_Shafer_MEA_acute_per_network_burst_electrodes_number_mean: CCTE's Neural Acute Assay for Mean Number of Electrodes in a Network Burst, Shafer Lab (AID 2284021);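 also: curves fitted for decreases only so hits reduce electrodes per burst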
# Procedure, shortened: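 Readout: % change in mean electrodes active per network burst, post- vs pre-treatment, each well. Spikes detected at 8x rms noise after 300-5000 Hz band-pass; rat cortical cultures, DIV 13/15, compounds 0.03-40 uM, DMSO baseline.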
# [11] = CCTE_Shafer_MEA_acute_network_burst_percentage: CCTE's Neural Acute Assay for Percentage of Network Bursts, Shafer Lab (AID 2284022);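 also: curves fitted for loss so actives lower network burst percentage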
# Procedure, shortened: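 Rat cortical cultures, DIV 13/15; 20 min equilibration, 40 min baseline, compound 0.03-40 uM, 40 min recording, 37 C. Spikes: 300-5000 Hz band-pass, threshold 8x rms noise. Readout: % change in network-burst spike fraction; loss direction vs DMSO.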
# [12] = CCTE_Shafer_MEA_acute_cross_correlation_area: CCTE's Neural Acute Assay for Area of Cross Correlation, Shafer Lab (AID 2284024);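 also: area under pooled inter-electrode spike cross-correlation near zero lag as percent change from own baseline; curves fitted for loss of cross-correlation area so actives lower synchrony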
# Procedure, shortened: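 Rat cortical cultures, DIV 13/15, MEA; spikes detected at 8x rms noise (300-5000 Hz band-pass). Compound 0.03-40 uM, ≥3 wells each. Readout: % change in pooled inter-electrode cross-correlation area vs own baseline; DMSO negative control.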
# [13] = CCTE_Shafer_MEA_acute_synchrony_index: CCTE's Neural Acute Assay for Synchrony, Shafer Lab (AID 2284027);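 also: network synchrony index of spontaneous spiking in primary rat cortical neurons on MEAs; fitted for loss of signal so actives lower synchrony relative to DMSO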
# Procedure, shortened: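 Primary rat cortical neurons on 16-electrode MEA wells were recorded 40 min at baseline (DIV 13 or 15) and 40 min after compound (0.03-40 uM) at 37 C. Synchrony index (0-1) expressed as percent change from baseline, versus DMSO.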
# [14] = CCTE_Shafer_MEA_acute_LDH: CCTE's Lactate Dehydrogenase Assay for Cytotoxicity in the Neural Acute Assay, Shafer Lab (AID 2284086; active = hit-call score of the fitted dose curve at least 0.9, where 1 is the maximum;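 also: active means LDH release rises above DMSO vehicle level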)
# Procedure, shortened: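 Primary rat cortical neurons on 48-well MEA plates, treated on day 13 or 15 post-plating. After the 40-min recording with compound, medium LDH release was read by absorbance at 490 nm. Gain of signal was fitted against DMSO negative control.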
# [15] = target: human Phosphoinositide 3-kinase alpha (PI3Ka), PIK3CA (gene 5290) (UniProt P42336); test: NVS_ENZ_hPI3Ka: NovaScreen (NVS) Enzymatic Assay for human Phosphoinositide 3-kinase alpha (PI3Ka) (AID 2283196; active = hit-call score of the fitted dose curve at least 0.9, where 1 is the maximum)
# human Phosphoinositide 3-kinase alpha (PI3Ka), PIK3CA (gene 5290), sequence (P42336 whole entry, looked up): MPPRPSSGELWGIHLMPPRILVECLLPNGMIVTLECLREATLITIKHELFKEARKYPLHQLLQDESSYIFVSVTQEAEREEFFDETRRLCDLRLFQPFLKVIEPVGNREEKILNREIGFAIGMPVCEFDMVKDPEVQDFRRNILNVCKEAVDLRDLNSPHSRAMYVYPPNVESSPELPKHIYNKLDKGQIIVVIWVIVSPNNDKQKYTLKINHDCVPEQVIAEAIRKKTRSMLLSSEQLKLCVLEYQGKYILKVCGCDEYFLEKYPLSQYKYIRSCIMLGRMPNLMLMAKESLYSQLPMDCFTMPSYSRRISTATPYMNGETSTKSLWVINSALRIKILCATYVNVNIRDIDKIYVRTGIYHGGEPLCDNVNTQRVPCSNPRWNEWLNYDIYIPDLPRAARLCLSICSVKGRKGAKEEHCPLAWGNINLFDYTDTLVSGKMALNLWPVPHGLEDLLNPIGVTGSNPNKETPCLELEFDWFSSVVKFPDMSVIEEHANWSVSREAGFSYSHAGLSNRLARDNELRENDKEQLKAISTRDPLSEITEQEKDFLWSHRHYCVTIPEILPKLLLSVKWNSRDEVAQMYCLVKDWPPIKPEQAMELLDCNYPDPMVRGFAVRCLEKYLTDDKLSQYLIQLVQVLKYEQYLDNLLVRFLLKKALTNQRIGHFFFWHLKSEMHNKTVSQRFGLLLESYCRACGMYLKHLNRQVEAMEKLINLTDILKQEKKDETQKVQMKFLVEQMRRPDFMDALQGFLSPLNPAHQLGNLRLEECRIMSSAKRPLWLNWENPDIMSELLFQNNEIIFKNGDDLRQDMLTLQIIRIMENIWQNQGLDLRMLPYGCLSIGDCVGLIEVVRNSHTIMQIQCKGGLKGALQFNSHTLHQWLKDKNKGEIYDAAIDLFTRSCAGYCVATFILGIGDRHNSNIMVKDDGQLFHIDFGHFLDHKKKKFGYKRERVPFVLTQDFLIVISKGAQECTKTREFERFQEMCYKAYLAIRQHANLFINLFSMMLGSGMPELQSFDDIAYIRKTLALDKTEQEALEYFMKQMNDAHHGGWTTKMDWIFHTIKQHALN
# Procedure, shortened: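 Enzyme activity as fluorescence after mobility-shift separation of substrate and product, 1 h reaction, recombinant human PI3Kα; concentration-response to 50 uM max for chemicals passing a 25 uM duplicate screen.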
# [16] = CCTE_Simmons_CellTiterGLO_HEK293T: Viability Assessment in CCTE's Assays for Thyroperoxidase (TPO) Inhibition, Simmons Lab (AID 2283665; active = hit-call score of the fitted dose curve at least 0.9, where 1 is the maximum;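 as to AC50: cells exposed to compound for 24 h before readout; actives reduce ATP signal below DMSO vehicle meaning cytotoxicity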)
# Procedure, shortened: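 HEK293T cells in DMEM with 1% FBS were dosed with 8 concentrations (5 nM–87.5 uM final, 0.5% DMSO) for 24 hr at 37C; ATP content was read by CellTiter-Glo luminescence, loss-of-signal versus DMSO, three biological replicates.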
# [17] = target: Estrogen receptor (Homo sapiens) (UniProt P03372); test: OT_ER_ERaERa_1440: Odyssey Thera (OT) 24-hour HEK293T Protein-Complementation Assay for Estrogen Receptor-alpha/-alpha Homodimer (AID 2283349; active = hit-call score of the fitted dose curve at least 0.9, where 1 is the maximum;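 also: hits raise fluorescence above DMSO for agonists and antagonists alike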)
# Estrogen receptor (Homo sapiens), sequence (P03372 whole entry, looked up, the tested form may be a part): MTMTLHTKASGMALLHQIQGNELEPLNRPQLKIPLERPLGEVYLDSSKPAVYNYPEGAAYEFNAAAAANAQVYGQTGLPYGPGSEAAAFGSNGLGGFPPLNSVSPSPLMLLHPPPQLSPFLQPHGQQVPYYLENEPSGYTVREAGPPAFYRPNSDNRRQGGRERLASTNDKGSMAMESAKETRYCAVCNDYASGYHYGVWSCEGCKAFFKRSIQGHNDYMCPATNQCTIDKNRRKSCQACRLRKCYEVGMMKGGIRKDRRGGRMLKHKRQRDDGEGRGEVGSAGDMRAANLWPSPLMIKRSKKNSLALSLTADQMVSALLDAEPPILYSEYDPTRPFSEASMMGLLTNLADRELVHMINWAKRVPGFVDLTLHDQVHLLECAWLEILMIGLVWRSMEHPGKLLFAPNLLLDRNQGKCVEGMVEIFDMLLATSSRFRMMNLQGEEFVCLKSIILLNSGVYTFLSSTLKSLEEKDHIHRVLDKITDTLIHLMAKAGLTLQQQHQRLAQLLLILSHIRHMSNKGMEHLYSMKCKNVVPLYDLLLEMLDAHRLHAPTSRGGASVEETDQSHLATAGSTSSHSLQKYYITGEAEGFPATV
# Procedure, shortened: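 HEK293T cells stably expressing the human ER alpha ligand-binding domain (aa 310-547) as a homodimer PCA were dosed for 24 hours. Fluorescence intensity was read by laser scanning cytometry, and gain of signal was fitted relative to DMSO vehicle.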
# [18] = system: Sodium/Iodide Symporter (NIS), SLC5A5 (gene 6528); test: CPHEA_Stoker_NIS_Inhibition_RAIU: CPHEA's Radioactive Iodide Uptake (RAIU) Assay for Sodium/Iodide Symporter (NIS) Inhibition, Stoker and Laws Labs (AID 2283841; active = hit-call score of the fitted dose curve at least 0.9, where 1 is the maximum)
# Procedure, shortened: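 Iodide uptake read as CPM of intracellular 125I (final 329 pM) after 2 h room-temperature exposure in HEPES-buffered HBSS, pH 7.4. Human NIS-expressing HEK293T cells; six concentrations 0.001–100 uM, 0.5% DMSO, normalised to DMSO wells.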
# [19] = target: Nuclear receptor subfamily 1 group I member 2 (Homo sapiens) (UniProt O75469); test: NVS_NR_hPXR: NovaScreen (NVS) Nuclear Receptor Binding Assay for human Pregnane X Receptor (PXR) (AID 2283365; active = hit-call score of the fitted dose curve at least 0.9, where 1 is the maximum;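 also: a drop in FRET signal versus DMSO baseline means the compound binds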)
# Nuclear receptor subfamily 1 group I member 2 (Homo sapiens), sequence (O75469 whole entry, looked up): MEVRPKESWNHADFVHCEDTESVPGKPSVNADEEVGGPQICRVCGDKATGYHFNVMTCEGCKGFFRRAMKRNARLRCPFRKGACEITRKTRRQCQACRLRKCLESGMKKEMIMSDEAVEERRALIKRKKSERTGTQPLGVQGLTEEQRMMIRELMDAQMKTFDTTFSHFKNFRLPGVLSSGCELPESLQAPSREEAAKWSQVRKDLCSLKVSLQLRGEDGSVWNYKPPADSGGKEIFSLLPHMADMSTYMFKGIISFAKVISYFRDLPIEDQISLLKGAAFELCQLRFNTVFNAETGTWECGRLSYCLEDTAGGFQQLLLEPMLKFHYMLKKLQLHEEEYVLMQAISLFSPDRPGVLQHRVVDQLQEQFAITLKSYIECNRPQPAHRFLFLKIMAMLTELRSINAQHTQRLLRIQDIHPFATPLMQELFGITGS
# Procedure, shortened: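 TR-FRET signal read at 2 h in a cell-free human PXR binding format. DMSO served as negative control and baseline; activity scored as signal loss. Single-concentration duplicate screen (25 uM), then concentration-response follow-up.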
# [20] = CCTE_Deisenroth_AIME_384WELL_CTox_Active: Cytotoxicity Assessment (CTOX) in CCTE's 384-well Estrogen Receptor Transactivation Assay with AIME metabolic competence (metabolism positive), Deisenroth Lab (AID 2284037; active = hit-call score of the fitted dose curve at least 0.9, where 1 is the maximum;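 also: chemicals first conditioned 2 h by alginate-bound induced rat liver S9 before cells; activity means signal loss indicating cell death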)
# Procedure, shortened: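 Chemicals pre-incubated 2 hours with alginate-immobilised phenobarbital/beta-naphthoflavone-induced male Sprague Dawley rat liver S9, then conditioned medium applied 24 hour to VM7Luc4E2 cells. Viability by fluorogenic protease substrate; 10-point series 0.002 - 200 uM.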
smiles,measurement,setting,value
CN(C)Cc1cc(C(C)(C)C)c(O)c(C(C)(C)C)c1,AC50,[1],2.98 µM (active)
same,AC50,[2],2.98 µM (active)
same,outcome,[3],inactive
same,outcome,[4],inactive
same,outcome,[5],inactive
same,AC50,[6],24.1 µM (active)
same,AC50,[7],15 µM (active)
same,AC50,[8],0.0516 µM (active)
same,AC50,[9],0.0258 µM (active)
same,outcome,[10],inactive
same,outcome,[11],inactive
same,outcome,[12],inactive
same,AC50,[13],22.8 µM (active)
same,outcome,[14],inactive
CCCOCCC,outcome,[15],inactive
Cc1cc(C)c(S(=O)(=O)O)cc1N=Nc1cc(S(=O)(=O)O)c2ccccc2c1O,AC50,[16],13.1 µM (active)
CCCCCCC1CCC(=O)O1 (stereo not drawn),outcome,[17],inactive
CN(C)c1ccc(C(c2ccccc2)c2ccc(N(C)C)cc2)cc1,AC50,[16],25.3 µM (active)
F[B-](F)(F)F,AC50,[18],0.82 µM (active)
C=C1CC[C@H]2C[C@@H]1C2(C)C,outcome,[17],inactive
same,outcome,[19],inactive
Nc1ccc(S(=O)(=O)Nc2cnc3ccccc3n2)cc1,outcome,[19],inactive
O=C(CC(C(=O)OC1CCCCC1)S(=O)(=O)O)OC1CCCCC1 (stereo not drawn),AC50,[19],8.32 µM (active)
CC(=O)CCc1ccccc1,outcome,[15],inactive
CCOC(=O)c1ccccc1,outcome,[17],inactive
same,outcome,[19],inactive
CC[N+](CC)(CC(=O)Nc1c(C)cccc1C)Cc1ccccc1 (tested in a mixture with another compound),AC50,[1],0.256 µM (active)
same,AC50,[2],0.694 µM (active)
same,outcome,[3],inactive
same,outcome,[4],inactive
same,outcome,[5],inactive
same,AC50,[6],2.13 µM (active)
same,outcome,[7],inactive
same,outcome,[8],inactive
same,outcome,[9],inactive
same,outcome,[10],inactive
same,outcome,[11],inactive
same,outcome,[12],inactive
same,outcome,[13],inactive
same,outcome,[20],inactive
same,outcome,[14],inactive
Cc1ccccc1S(N)(=O)=O,outcome,[15],inactive
O=C(O)c1ccccc1C(=O)O,outcome,[17],inactive
CC(C)CC(=O)CC(C)C,outcome,[20],inactive
Cc1cc2nc3c(=O)[nH]c(=O)nc-3n(C[C@H](O)[C@H](O)[C@H](O)CO)c2cc1C,AC50,[18],25.8 µM (active)
Oc1cccc2ccccc12,outcome,[16],inactive
same,outcome,[20],inactive
NC(N)=Nc1nc(CSCCC(N)=NS(N)(=O)=O)cs1,outcome,[1],inactive
same,outcome,[2],inactive
same,outcome,[3],inactive
same,outcome,[4],inactive
same,outcome,[5],inactive
same,outcome,[6],inactive
same,outcome,[7],inactive
same,outcome,[8],inactive
same,outcome,[9],inactive
same,outcome,[10],inactive
same,outcome,[11],inactive
same,outcome,[12],inactive
same,outcome,[13],inactive
same,outcome,[14],inactive
CCCCCCCCCCCCCCCCCC[N+](C)(C)C,AC50,[15],3.68 µM (active)
CC/C=C\CCO,outcome,[20],inactive
Sc1nc2ccccc2s1,outcome,[16],inactive
CC1(C)S[C@@H]2[C@H](NC(=O)[C@H](N)c3ccccc3)C(=O)N2[C@H]1C(=O)O,AC50,[15],12.5 µM (active)
same,outcome,[1],inactive
same,outcome,[2],inactive
same,outcome,[3],inactive
same,outcome,[4],inactive
same,AC50,[5],1.61 µM (active)
same,AC50,[6],0.0814 µM (active)
same,outcome,[7],inactive
same,outcome,[8],inactive
same,outcome,[9],inactive
same,outcome,[10],inactive
same,AC50,[11],3.57 µM (active)
same,outcome,[12],inactive
same,AC50,[13],0.0846 µM (active)
same,outcome,[14],inactive
CCCCOC(=O)COc1ccc(Cl)cc1Cl,outcome,[20],inactive
CCCCC(CC)COC(=O)CS (stereo not drawn),outcome,[16],inactive
O=C(OCc1ccccc1)c1ccccc1,outcome,[19],inactive
same,outcome,[18],inactive
C1=CCC=C1,outcome,[20],inactive
CCO[Si](CCCN)(OCC)OCC,outcome,[17],inactive
Cc1cccnc1,outcome,[18],inactive
COC(=O)[C@]1(C)CCC[C@@]2(C)[C@H]1CC=C1C=C(C(C)C)CC[C@@H]12,outcome,[19],inactive
same,outcome,[18],inactive
CCCCCC[C@@H](O)C/C=C\CCCCCCCC(=O)O,outcome,[18],inactive
CN(C)CCC(c1ccc(Cl)cc1)c1ccccn1 (stereo not drawn),outcome,[1],inactive
same,outcome,[2],inactive
same,outcome,[3],inactive
same,AC50,[4],24.3 µM (active)
same,AC50,[5],23.9 µM (active)
same,AC50,[6],23.8 µM (active)
same,AC50,[7],27.1 µM (active)
same,AC50,[8],3.62 µM (active)
same,AC50,[9],19.5 µM (active)
same,AC50,[10],3.59 µM (active)
same,AC50,[11],22.8 µM (active)
same,outcome,[12],inactive
same,AC50,[13],27.7 µM (active)
same,outcome,[14],inactive
